# Experimental data published in PubChem BioAssay (NCATS).
# Results filed as inconclusive are left out. A call without a number means that no potency is given here. Calls of active or inactive are those of the source. The call rests on the fitted dose curve; in most records, active means well fitted cell-killing curve with a large enough effect; inconclusive means small, poorly fitted or top-dose-only effect; inactive means flat fitted curve, though single readings scatter.
# Experiment: qHTS of pediatric cancer cell lines to identify multiple opportunities for drug repurposing: Primary screen for control Hh wild type fibroblast cells (AID 1347106); further: nearly all actives have a fitted effect of over 55% in size
# Conditions: Hh wild-type fibroblast viability, CellTiter-Glo luminescence, 48 h; series mostly up to 46 µM
# Description: Drug repurposing or repositioning has been offered as a strategy for drug development in oncology programs. This approach has special potential for childhood cancers and other rare or orphan diseases, where the expected return on new drug development has been a disincentive to pharmaceuticals.
# In this project we exploit the poly-pharmacology of drugs to discover new indications via phenotypic screening of a panel of 19 well-characterized cell lines derived from solid tumors seen in children and adolescents. The goal is to identify approved drugs with previously unrecognized anticancer properties that has the potential to reveal new mechanisms and biological processes involved in carcinogenesis or drug resistance. We employed a titration-based paradigm (quantitative high-throughput screening or qHTS), where all compounds were tested at multiple concentrations for their effect on cell viability. Concentration-response curves (CRCs) were derived directly from the primary screen, and both potency and efficacy values were used to identify compounds with robust bioactivity profiles. We screened the NIH Chemical Genomics Center (NCGC) Pharmaceutical Collection (NPC) and Mechanism Interrogation Plate (MIPE) small molecule collections of approved and investigational compounds against these cell lines; and measured metabolically active cells after 48 hours of compound treatment as a proxy for cell viability.
# Assay Submitter: Nathalia J. Martinez, National Center for Advancing Translational Sciences, National Institutes of Health, Rockville, MD, USA; email: natalia.martinez@nih.gov
# [1] Shen, M et al. Quantitative high-throughput phenotypic screening of pediatric cancer cell lines identifies multiple opportunities for drug repurposing. Oncotarget 2017 Dec 19;9(4):4758-4772. PMID 29435139.
# The cells were obtained from University of North Carolina (UNC), Pediatric Preclinical Testing Program (PPT), and Coriell Institute (CI).
# qHTS cell viability assay:
# Cells were assayed in growth media at a density of 500-1,000 cells/well. Five microliters of cells were dispensed into 1,536-well, white, solid-bottom, TC-treated plates (Greiner Bio One) using a multidrop dispenser and incubated at 37 degrees C, 5% CO2, under a humidified atmosphere for 5 hours. Twenty-three nanoliters of compounds and controls (neutral control DMSO or positive control bortezomib at final concentration of 2.3 µM) were subsequently transferred by Kalypsys pintool. For primary screens, the MIPE collection was tested at 11-point dilutions (final concentrations range from 0.78 nM to 46 µM) and the NPC collection at 8-point dilutions (final concentrations range from 0.59 nM to 46 µM). Compounds tested in follow-up screens were assayed at 11-point dilutions. Cells were incubated for 48 hours, followed by addition of 3 µL of CellTiter-Glo (Promega). After a 15 min incubation at room temperature, samples were analyzed for luminescence intensity using a ViewLux High-throughput CCD imager equipped with clear filters.
# Potency means the concentration at half of the fitted maximal effect.
row,SMILES,Potency
1,Nc1ccc(S(N)(=O)=O)cc1,inactive
2,CCC[C@@H]1C[C@@H](C(=O)N[C@@H]([C@H]2O[C@H](SC)[C@H](O)[C@@H](O)[C@H]2O)[C@@H](C)O)N(C)C1,inactive
3,CC(C)(S)[C@@H](N)C(=O)O,inactive
4,O=C1c2ccccc2-c2n[nH]c3cccc1c23,inactive
5,Cc1cc2c(s1)Nc1ccccc1N=C2N1CCN(C)CC1,inactive
6,COc1cc(C(C)=O)ccc1OCCCN1CCC(c2noc3cc(F)ccc23)CC1,inactive
7,Cc1c(C(=O)NN2CCCCC2)nn(-c2ccc(Cl)cc2Cl)c1-c1ccc(Cl)cc1,inactive
8,COc1ccc2cc([C@H](C)C(=O)O)ccc2c1,inactive
9,CNC[C@@H](O)[C@@H](O)[C@H](O)[C@H](O)CO,inactive
10,O=P(O)(O)C(O)(Cn1ccnc1)P(=O)(O)O,inactive
11,Cc1cc2cc3c(C)cc(=O)oc3c(C)c2o1,inactive
12,COCCCN1CCC(NC(=O)c2cc(Cl)c(N)c3c2OCC3)CC1,inactive
13,CCCCC(CC)COC(=O)C(C#N)=C(c1ccccc1)c1ccccc1 (stereo not given),inactive
14,N=C(N=C(N)N)N1CCOCC1,inactive
15,Nc1nc(Cl)nc2c1ncn2[C@H]1C[C@H](O)[C@@H](CO)O1,inactive
16,NC(=NCc1ccccc1)NC(=O)c1nc(Cl)c(N)nc1N,inactive
17,COc1c(O)cc2c(c1O)[C@@H]1O[C@H](CO)[C@@H](O)[C@H](O)[C@H]1OC2=O,inactive
18,COCCCOc1ccnc(CS(=O)c2nc3ccccc3[nH]2)c1C (stereo not given),inactive
19,CCCCCCCCCCCCCCCCCCCCCCO,inactive
20,CC(C)C[C@H](NC(=O)[C@H](Cc1ccccc1)NC(=O)c1cnccn1)B(O)O,74.3 nM (active)

row,SMILES,Potency
1,COc1ccccc1N1CCN(CCN(C(=O)C2CCCCC2)c2ccccn2)CC1,inactive
2,COc1cc(OC)c(C(=O)CCCN2CCCC2)c(OC)c1,inactive
3,CCN(CC)CCOc1ccc(Cc2ccccc2)cc1,inactive
4,CN(C)[C@@H](CCOc1cccc2ccccc12)c1ccccc1,inactive
5,CCCCN(CCCC)CCC(O)c1cc2c(Cl)cc(Cl)cc2c2cc(C(F)(F)F)ccc12 (stereo not given),inactive
6,COC(=O)C1=C(C)NC(C)=C(C(=O)OCCCN2CCC(c3ccccc3)(c3ccccc3)CC2)C1c1cccc([N+](=O)[O-])c1 (stereo not given),inactive
7,Cc1ncc([N+](=O)[O-])n1CC(C)O (stereo not given),inactive
8,O=C(NOCC1CC1)c1ccc(F)c(F)c1Nc1ccc(I)cc1Cl,inactive
9,Cc1nc(-c2ccc(OCC(C)C)c(C#N)c2)sc1C(=O)O,inactive
10,NNc1nncc2ccccc12,inactive
11,CC(C)[C@H](N)C(=O)OCCOCn1cnc2c(=O)[nH]c(N)nc21,inactive
12,C[C@@H](N)C1CCC(C(=O)Nc2ccncc2)CC1 (stereo not given in full),inactive
13,CCOC(=O)C(C)Oc1cccc2c(=O)n(CC(=O)Nc3ccc4c(c3)OCCO4)ccc12 (stereo not given),inactive
14,CC(=O)O[C@H]1C(=O)[C@@]2(C)C([C@H](OC(=O)c3ccccc3)[C@]3(O)C[C@H](OC(=O)[C@H](O)[C@@H](NC(=O)c4ccccc4)c4ccccc4)C(C)=C1C3(C)C)[C@]1(OC(C)=O)CO[C@@H]1C[C@@H]2O (stereo not given in full),inactive
15,O=C(NC(Cc1cc(=O)[nH]c2ccccc12)C(=O)O)c1ccc(Cl)cc1 (stereo not given),inactive
16,Cc1nc2n(c(=O)c1CCN1CCC(c3noc4cc(F)ccc34)CC1)CCCC2,inactive
17,CN(c1nccc(=O)[nH]1)C1CCN(c2nc3ccccc3n2Cc2ccc(F)cc2)CC1,inactive
18,C[Se]CCC(N)C(=O)O (stereo not given),inactive
19,CC(C)c1nc(CN(C)C(=O)N[C@H](C(=O)N[C@@H](Cc2ccccc2)C[C@H](O)[C@H](Cc2ccccc2)NC(=O)OCc2cncs2)C(C)C)cs1,inactive
20,CN(C)c1ccc(O)c2c1C[C@H]1C[C@H]3[C@H](N(C)C)C(=O)C(C(N)=O)=C(O)[C@@]3(O)C(=O)C1=C2O,inactive
